Source: PubChem BioAssay
This is a sample that favours compounds with a hit; in the whole collection about 3.1% have one here.
Nox1 inhibitor – human Nox1 inhibition; Q9Y5S8; HT29 cells, luminol chemiluminescence ROS; inhibition, % at 6.7 µM; 0.81% of 16,000 active
S1P1 ag – activates the human S1P1 receptor; S1P1 agonist cell-based reporter assay; AID 1044; 1.5% of 16,000 active; activation, % at 4.5 µM; in the data active means activation above about 80%
Target sequence (P21453 whole entry, looked up): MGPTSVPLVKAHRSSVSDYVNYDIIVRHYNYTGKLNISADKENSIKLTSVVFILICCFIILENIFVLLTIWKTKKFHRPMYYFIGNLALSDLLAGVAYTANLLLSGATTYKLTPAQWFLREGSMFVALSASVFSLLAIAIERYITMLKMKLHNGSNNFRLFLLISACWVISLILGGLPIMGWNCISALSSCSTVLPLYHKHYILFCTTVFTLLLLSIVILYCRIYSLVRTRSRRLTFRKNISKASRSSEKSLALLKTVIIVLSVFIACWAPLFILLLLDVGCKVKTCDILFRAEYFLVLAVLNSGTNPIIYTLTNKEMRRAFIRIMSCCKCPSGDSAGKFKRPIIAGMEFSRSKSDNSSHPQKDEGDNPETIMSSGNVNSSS
NOTCH ag – activates NOTCH signaling in reporter cells. NOTCH signaling luciferase reporter cells, luminescence. activation, % at 2.5 µM. 0.4% of 15,000 active. AID 434982; in the data active means activation above about 2.2%
Luminol counter – counter-screen for Nox1 inhibitors: inhibitors of luminol chemiluminescence | HRP/luminol/H2O2 chemiluminescence counterscreen | inhibition, % at 6.7 µM | 0.4% of 16,000 active | AID 1823; further: reference of the scale not given here
* = called active by the depositor. Unless noted, no stated cut-off is given here; in the data, active means inhibition above about 75%; inactive means the rest.

What do the screens show for `Cc1c(C(=O)CC#N)sc2ccc(Cl)cc12`?
Nox1 inhibitor: 11; S1P1 ag: -8; NOTCH ag: 1; Luminol counter: 0

Results for CCOC(=O)N1CCc2c(sc3[nH]c(=O)n(-c4ccc(Cl)c(Cl)c4)c(=O)c23)C1 ?
Nox1 inhibitor: -21; S1P1 ag: 15; NOTCH ag: 1; Luminol counter: -2

Results for O=C(Nc1ccc(Cl)cc1)Oc1ccccc1N1CCSCC1 ?
Nox1 inhibitor: 92*; S1P1 ag: 3; NOTCH ag: 0; Luminol counter: 4

How did Cn1c(-c2cc(C(C)(C)C)nn2Cc2ccc(F)cc2)n[nH]c1=S do in these assays?
Nox1 inhibitor: 5; S1P1 ag: -4; NOTCH ag: 1; Luminol counter: 99*

How did COC(=O)c1ccccc1NC(=S)Nc1ccc(Cl)cn1 do in these assays?
Nox1 inhibitor: 18; S1P1 ag: -7; NOTCH ag: 0; Luminol counter: 98*

What do the screens show for `CCN(c1ccccc1)S(=O)(=O)c1cc([N+](=O)[O-])ccc1N`?
Nox1 inhibitor: 0; S1P1 ag: 100*; NOTCH ag: -1; Luminol counter: 3

What do the screens show for `Cc1cc(N/N=C/C=C/c2ccccc2)c([N+](=O)[O-])cc1[N+](=O)[O-]`?
Nox1 inhibitor: -49; S1P1 ag: -6; NOTCH ag: 0; Luminol counter: 0

Results for COC(=O)c1sccc1OCc1nnc(-c2ccc(OC)cc2)o1 ?
Nox1 inhibitor: 20; S1P1 ag: -8; NOTCH ag: 0; Luminol counter: -8

How did CCOC(=O)C(=CNNc1ccccc1)C(=O)OCC do in these assays?
Nox1 inhibitor: -19; S1P1 ag: 15; NOTCH ag: -1; Luminol counter: 6

What do the screens show for `CCOC(=O)c1cnc(SCc2ccc(Cl)cc2)nc1C(F)(F)F`?
Nox1 inhibitor: 18; S1P1 ag: 81*; NOTCH ag: -1; Luminol counter: -3

What do the screens show for `COc1cccc(/C=N/NC(=O)CSCC(=O)Nc2ccc(OC(F)(F)F)cc2)c1`?
Nox1 inhibitor: -41; S1P1 ag: 5; NOTCH ag: 0; Luminol counter: -1

What do the screens show for `FC(F)(F)c1cnc(NCc2cccnc2)c(Cl)c1`?
Nox1 inhibitor: -23; S1P1 ag: 11; NOTCH ag: 0; Luminol counter: -2

Results for N#C/C(=C\C=C\c1ccccc1)c1cccc(Cl)c1 ?
Nox1 inhibitor: -36; S1P1 ag: -3; NOTCH ag: -1; Luminol counter: 3

Results for COC(=O)c1sccc1NNC(=O)CC#N ?
Nox1 inhibitor: 87*; S1P1 ag: 9; NOTCH ag: 0; Luminol counter: 15

Results for CCOC(=O)C(=CNNc1ccnc2cc(Cl)ccc12)C(=O)OCC ?
Nox1 inhibitor: 84*; S1P1 ag: 23; NOTCH ag: 0; Luminol counter: 3

What do the screens show for `O=C(NNc1nc(-c2cccs2)ns1)c1cccc(C(F)(F)F)c1`?
Nox1 inhibitor: 104*; S1P1 ag: 17; NOTCH ag: 1; Luminol counter: 57

How did OC(CSc1ccccc1)CN1CCN(Cc2ccc3c(c2)OCO3)CC1 (stereo unspecified) do in these assays?
Nox1 inhibitor: 8; S1P1 ag: -1; NOTCH ag: 1; Luminol counter: -1

What do the screens show for `CCC(=O)Nc1cc(F)ccc1C`?
Nox1 inhibitor: -14; S1P1 ag: -21; NOTCH ag: 0; Luminol counter: -1

Results for C#CCOC(=O)Nc1cnc(Oc2c(Cl)cccc2Cl)c(C(F)(F)F)c1 ?
Nox1 inhibitor: -62; S1P1 ag: 99*; NOTCH ag: 0; Luminol counter: 5

Results for C=CCn1c(SCC(=O)NNC(=S)NC)nnc1-c1ccccc1 ?
Nox1 inhibitor: -11; S1P1 ag: 7; NOTCH ag: 0; Luminol counter: 89*

What do the screens show for `O=c1c2c(c1=O)NCCCN2`?
Nox1 inhibitor: -29; S1P1 ag: -12; NOTCH ag: 0; Luminol counter: -2

Results for Nc1cnc(Oc2c(Cl)cccc2Cl)c(C(F)(F)F)c1 ?
Nox1 inhibitor: -21; S1P1 ag: 86*; NOTCH ag: -1; Luminol counter: 3

How did Cc1nn(C)c(C)c1Nc1n[nH]c(N)n1 do in these assays?
Nox1 inhibitor: 77*; S1P1 ag: 48; NOTCH ag: 0; Luminol counter: 22

What do the screens show for `CN(C)/C=C(\C#N)C(=O)C1CC1`?
Nox1 inhibitor: 18; S1P1 ag: 2; NOTCH ag: 1; Luminol counter: -6

What do the screens show for `CC(=O)Nc1ccc(F)cc1NC=C(C#N)C#N`?
Nox1 inhibitor: -9; S1P1 ag: 1; NOTCH ag: 0; Luminol counter: 14

What do the screens show for `NNC(=O)c1cnn(-c2ccc(Cl)cc2)c1C(F)(F)F`?
Nox1 inhibitor: -26; S1P1 ag: -22; NOTCH ag: 0; Luminol counter: 10

How did O=C1/C(=C\c2cccc([N+](=O)[O-])c2)SC(=S)N1c1ccc(F)c(F)c1 do in these assays?
Nox1 inhibitor: -12; S1P1 ag: -1; NOTCH ag: 0; Luminol counter: 2

How did NS(=O)(=O)c1cccc(NC(=O)c2nc3ccccc3s2)c1 do in these assays?
Nox1 inhibitor: -37; S1P1 ag: 5; NOTCH ag: 0; Luminol counter: 1

What do the screens show for `O=C(Oc1ccccc1N1CCOCC1)c1cccnc1Oc1ccccc1`?
Nox1 inhibitor: 79*; S1P1 ag: 1; NOTCH ag: 1; Luminol counter: 7

Results for O=C(NCc1ccncc1)c1ccc(-n2cccn2)cc1 ?
Nox1 inhibitor: -11; S1P1 ag: -3; NOTCH ag: 0; Luminol counter: -1

What do the screens show for `O=C(O)c1ccccc1C(=O)N1CCN(Cc2c(F)cccc2Cl)CC1`?
Nox1 inhibitor: -17; S1P1 ag: -14; NOTCH ag: 0; Luminol counter: 1

How did Nn1c(-c2ccc(Cl)cc2)n[nH]c1=S do in these assays?
Nox1 inhibitor: 20; S1P1 ag: -7; NOTCH ag: 0; Luminol counter: 99*

How did COc1ccc(-c2[nH]ncc2/C=N/Nc2ncc(C(F)(F)F)cc2Cl)cc1 do in these assays?
Nox1 inhibitor: 9; S1P1 ag: -8; NOTCH ag: 1; Luminol counter: -4

Results for N#C/C(=N\Nc1ccc(OC(F)(F)F)cc1)C(=O)c1ccsc1 ?
Nox1 inhibitor: -2; S1P1 ag: 107*; NOTCH ag: 1; Luminol counter: 11

How did FC(F)(F)c1cnc(NCCCNC(=S)Nc2cccnc2)c(Cl)c1 do in these assays?
Nox1 inhibitor: 25; S1P1 ag: 24; NOTCH ag: 2.8*; Luminol counter: -3

How did Cn1c(CSc2ccccc2)n[nH]c1=S do in these assays?
Nox1 inhibitor: -9; S1P1 ag: -2; NOTCH ag: 0; Luminol counter: 8

What do the screens show for `O=C(NNC(=O)c1cccc(C(F)(F)F)c1)c1ccncc1`?
Nox1 inhibitor: -35; S1P1 ag: 2; NOTCH ag: -1; Luminol counter: 3

Results for N/C(=N\OC(=O)c1cccc(Cl)c1)c1cccc(C(F)(F)F)c1 ?
Nox1 inhibitor: 17; S1P1 ag: 99*; NOTCH ag: 0; Luminol counter: -6

How did S=c1[nH]nc(Cc2n[nH]c(=S)n2-c2ccccc2)n1-c1ccccc1 do in these assays?
Nox1 inhibitor: -28; S1P1 ag: 3; NOTCH ag: 0; Luminol counter: 95*

What do the screens show for `CCN(CC)c1ccc(/C=C/c2ccc([N+](=O)[O-])cc2C#N)cc1`?
Nox1 inhibitor: -3; S1P1 ag: 104*; NOTCH ag: 0; Luminol counter: -12

What do the screens show for `NC(CCCCC(=O)O)C(=O)O` (stereo unspecified)?
Nox1 inhibitor: -14; S1P1 ag: -3; NOTCH ag: 0; Luminol counter: -5
